Screen size: about 420,000 compounds; about 64,000 (15%) were called active. Inconclusive results (about 27%) are left out. Not all results are given here. A number with no mark means an inactive call. The call rests on the fitted dose curve; in most records, active means well fitted inhibition curve with a large enough effect; inconclusive means small, poorly fitted or top-dose-only effect; inactive means flat fitted curve, though single readings scatter.
On the % scale 0 is the no-effect control and ±100 the full control effect; potency means the concentration at half of the fitted maximal effect.

This experiment in a line: qHTS for Inhibitors of human tyrosyl-DNA phosphodiesterase 1 (TDP1): qHTS in cells in absence of CPT. Further: nearly all actives have a fitted effect of over 55% in size. The following applies: DT40 Tdp1-/- hTDP1 cells, no CPT, ATP luminescence, 48 h; activity change, negative = growth inhibition: at 46.2 µM (top of the series). In a few lines:
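Stably hTDP1-transfected Tdp1-null chicken DT40 cells were treated with library compounds minus camptothecin and grown for at least 48 hr at 37 °C, after which cellular ATP was quantified by luminescence.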
Turning to `CCc1ccc(S(=O)(=O)Nc2cc3c(cc2N2CCCCC2)n(C)c(=O)c(=O)n3C)cc1`, the “activity change, negative = growth inhibition” value was -11.4%.

Consider `CCCCN1C(=S)NC[C@@H]1C(C)CC` (some centres undefined), for which the “activity change, negative = growth inhibition” value is -7.9%.

As to `CC(=O)Nc1ccc(NC(=O)CS(=O)(=O)c2cn(CC(=O)N3CCCCC3)c3ccccc23)cc1`, the “activity change, negative = growth inhibition” value is -5.42%.

Regarding `O=C1CC(c2ccccc2)C(=O)N2C(=O)CC(c3ccccc3)C(=O)N12` (centres undefined), the “activity change, negative = growth inhibition” value is -3.36%.

In the case of `Cc1coc2cc3oc(=O)c(CCC(=O)O)c(C)c3cc12`, the “activity change, negative = growth inhibition” value is -14.3%.

Turning to `c1ccc2c(c1)OCC(c1nn3cnnc3s1)O2` (centres undefined), the “activity change, negative = growth inhibition” value is 9.7%.

`CN(C)CCCN(C(=O)c1ccc(S(=O)(=O)N2CCCCCC2)cc1)c1nc2ccc(Br)cc2s1`: the Potency was 18.4 µM (active).

As for `Cc1cc(C)c(OCC(=O)N/N=C/c2ccco2)c(C)c1`, the Potency is 16.4 µM (active).

Turning to `CCOc1ccc(S(=O)(=O)N2CCN=C2Cc2ccccc2)cc1C`, the “activity change, negative = growth inhibition” value is -25.1%.

In the case of `COc1ccc(Cn2c(=O)[nH]c3cc(C(=O)N4CCN(C(=O)c5ccco5)CC4)ccc3c2=O)cc1`, the Potency was 11.2 µM (active).

With `CS(=O)(=O)N1CCN(CC(=O)NC2CCCC2)CC1`, the “activity change, negative = growth inhibition” value was -27.4%.

For `Cc1ccc(-n2ccc(=O)c(C(=O)O)n2)cc1`, the “activity change, negative = growth inhibition” value was -6.98%.

On to `O=C1CCC(CCC(=O)N2CCCC(C(=O)c3ccc(Cl)cc3)C2)=NN1` (centres undefined), for which the “activity change, negative = growth inhibition” value was -5.18%.

With `NC1=NC2(CCCCC2)N(c2ccc(F)cc2F)C(N)=N1`, the “activity change, negative = growth inhibition” value was -19.6%.

As for `Cc1nn(C)c(C)c1S(=O)(=O)N1CCc2ccccc21`, the “activity change, negative = growth inhibition” value is -29.2%.

For the compound `CCN(CC)CCn1c2c(c(SCC(=O)Nc3nc4ccccc4s3)nc1=O)CCCC2`, the “activity change, negative = growth inhibition” value is -54.2%.

Take `O=C(Nc1ccc(N2CCOCC2)c(Cl)c1)c1ccc(S(=O)(=O)N2CCOCC2)cc1`: the Potency is 14.6 µM (active).

Regarding `CS(=O)(=O)Nc1cccc(-c2cn3ccccc3n2)c1`, the “activity change, negative = growth inhibition” value is -17.7%.

For the compound `Cc1cc(C)cc(C(=O)NCCN2CCOCC2)c1`, the “activity change, negative = growth inhibition” value was -4.83%.

Consider `CN1C(=O)/C(=C/C=C2\SCCN2C)OC1=S`, for which the “activity change, negative = growth inhibition” value is -19.2%.

For the compound `COc1ccccc1N1CCC(N2CCN(CC(C)(C)C)C(CCO)C2)CC1` (centres undefined), the “activity change, negative = growth inhibition” value was -21.9%.

Turning to `Cc1cc(C(=O)OCC(=O)Nc2nnc(C(C)C)s2)c2ccccc2n1`, the “activity change, negative = growth inhibition” value was -1.36%.

With `COc1ccc(/C=N/Nc2nc3ccccc3o2)cc1OC`, the “activity change, negative = growth inhibition” value is 8.23%.

With `CCOc1ccccc1N=C1NC(=O)CS1`, the “activity change, negative = growth inhibition” value is -4.09%.

For the compound `Cc1cc(C)nc(SCc2cn3c(C)cc(C)nc3n2)n1`, the “activity change, negative = growth inhibition” value was -8.17%.

In the case of `CC1CCC(N2CC(=O)N(CCC3=CCCCC3)C(c3ccc(F)cc3)C2=O)CC1` (centres undefined), the Potency was 10.3 µM (active).

Consider `CC(=O)C1=C(C)NC(=O)NC1c1cc(Br)ccc1OCC#N` (centres undefined), for which the “activity change, negative = growth inhibition” value was 1.02%.

Turning to `O=CN1CCN(C(=O)c2ccc3c(c2)OCO3)CC1`, the “activity change, negative = growth inhibition” value was 17.6%.

For `CC(=O)NC(=S)NNC(=O)c1ccc(Br)cc1`, the Potency is 5.8 µM (active).

For the compound `COc1ccccc1-c1ccnc(-n2ncc(C(=O)NCCc3ccncc3)c2C)n1`, the “activity change, negative = growth inhibition” value was -3.85%.

As for `COC(=O)c1ccc(NC(=O)c2cc(Cl)ccc2OC)cc1`, the “activity change, negative = growth inhibition” value was 16.5%.

In the case of `O=C(Nc1cccc(Cc2ccccc2)c1)Nc1ccc2nc([C@@H]3O[C@H](CO)[C@@H](O)[C@H](O)[C@H]3O)[nH]c2c1`, the “activity change, negative = growth inhibition” value is -1.67%.

`O=C(COC(=O)CNC(=O)C1CCCCC1)NCc1ccccc1`: the “activity change, negative = growth inhibition” value was -19.7%.

As for `COc1ccc(C(=O)NC(=S)NNC(=O)CCc2ccccc2)cc1`, the Potency was 6.51 µM (active).

Consider `Cc1[nH]c(C)c(S(=O)(=O)N2CCC(C)CC2)c1C(=O)N1CCCC1`, for which the “activity change, negative = growth inhibition” value is 3.3%.

As for `CCC(C)CCN1CCN=C1N(C)C` (centres undefined), the “activity change, negative = growth inhibition” value is -17.4%.

As to `CCNC(=O)NC(=O)C(C)OC(=O)C1CCN(S(=O)(=O)c2ccccc2F)CC1` (centres undefined), the “activity change, negative = growth inhibition” value was -0.61%.

In the case of `Cc1ccc2nc(COc3ccc(NC(=O)COc4ccccc4F)cc3)cc(=O)n2c1`, the “activity change, negative = growth inhibition” value is 2.2%.

`CCC(=O)Nc1ccc(C(=O)Nc2ccc3c(c2)C(=O)N(CC2CCCO2)C3=O)cc1` (centres undefined): the “activity change, negative = growth inhibition” value is -10.2%.

Turning to `O=C(c1cccs1)N(Cc1cc2ccccc2[nH]c1=O)CC1CCCO1` (centres undefined), the “activity change, negative = growth inhibition” value is 2.95%.

On to `COC(=O)CN(c1nc(C)c(Cl)c(OC)n1)S(=O)(=O)c1ccc(C)cc1`, for which the “activity change, negative = growth inhibition” value was -18.2%.

As to `CCOC(=O)CSc1nnc(NC(=O)C2CC(=O)N(c3ccc(F)cc3)C2)s1` (centres undefined), the “activity change, negative = growth inhibition” value is -11.9%.

As to `N#Cc1ccc(OCCN2C(=O)NC3(CCSC3)C2=O)cc1` (centres undefined), the “activity change, negative = growth inhibition” value is -4.16%.

On to `Oc1ccc(/C=N/NC2=NCCCCC2)c(O)c1`, for which the “activity change, negative = growth inhibition” value is 4.82%.

As to `O=C1NC[C@H](CCCCN2CCN(CCc3ccccc3)C(=O)C2=O)N(CC2CCCCC2)C1=O`, the “activity change, negative = growth inhibition” value was -18.5%.

Consider `Cc1cc(C)cc(OCc2nnc(SCC(=O)OC3CCCCC3)o2)c1`, for which the “activity change, negative = growth inhibition” value was -0.322%.

`O=C(COc1ccccc1)Nc1cc2c3c(c1)CC(=O)N3CCC2`: the “activity change, negative = growth inhibition” value was -10.3%.

As for `CC(C)NC(=O)NC(=O)CSc1nnc(-c2ccccc2F)n1N`, the “activity change, negative = growth inhibition” value was 14.1%.

Consider `COc1ccc(-n2ncc3c(N4CCCc5ccccc54)ncnc32)cc1`, for which the “activity change, negative = growth inhibition” value was -29.4%.

On to `CCc1ccccc1NC(=O)[C@@H]1CCC(=O)N1C1OC(=O)c2c1ccc(OC)c2OC` (some centres undefined), for which the “activity change, negative = growth inhibition” value was 4.6%.

For the compound `CC(=O)Nc1cc(-c2ccc(N3CCN(C)CC3)cc2)cn2c(-c3ccc(F)cc3)cnc12`, the Potency is 4.61 µM (active).

As to `CCCCCNC(=O)Cc1ccc(OC)cc1`, the “activity change, negative = growth inhibition” value is -23%.

`COc1ccc(-c2noc(CCC(=O)N3CCN(c4cccc(C)c4)CC3)n2)cc1`: the Potency is 13 µM (active).

Turning to `Cc1ccc(NC(=O)Nc2sc3nc4n(c(=O)c3c2C)CCC(C)CC4)c(Cl)c1` (centres undefined), the Potency was 11.6 µM (active).

Turning to `O=C(NCCc1ccccc1)c1cnc2sc(N3CCCC3)nn2c1=O`, the Potency was 20.6 µM (active).

For `Cc1nc(-c2ccc(Cl)cc2)sc1C1(C)CC(c2ccc(Br)cc2)=NO1` (centres undefined), the “activity change, negative = growth inhibition” value is -21.1%.

Turning to `O=C(CSc1nc(C2CC2)nc2ccccc12)Nc1ccc2c(c1)OCCO2`, the Potency is 20.6 µM (active).

With `Cc1ccccc1S(=O)(=O)NC(=O)C1(C)CCN1C(=O)Cc1ccc(Cl)cc1Cl` (centres undefined), the Potency result was “inactive”.

`COc1ccccc1C(=O)NC(=S)Nc1ccc(N2CCOCC2)cc1`: the Potency was 0.206 µM (active).

Regarding `CC1(C)CC(CC(=O)O)C(=O)O1` (centres undefined), the “activity change, negative = growth inhibition” value is -5.69%.

Regarding `NC(Cc1ccc(F)cc1)c1csc(Nc2nncc3ccccc23)n1` (centres undefined), the Potency is 4.11 µM (active).

For the compound `O=C(O)/C=C/c1ccc(S(=O)(=O)N2CCCCCC2)cc1`, the “activity change, negative = growth inhibition” value was -0.963%.

With `COc1ccc(OC)c(-n2c(=S)[nH]c3cc(C(=O)N4CCCCC4)ccc3c2=O)c1`, the “activity change, negative = growth inhibition” value was -27.4%.

For the compound `O=C(OCC(=O)N1CCc2ccccc21)C1CCCN1S(=O)(=O)c1ccc(Cl)cc1` (centres undefined), the “activity change, negative = growth inhibition” value is -9.63%.

With `Cc1nn(C)c(C)c1C(C)NC(=O)c1ccc(OC2CCN(Cc3ccccn3)CC2)cc1` (centres undefined), the “activity change, negative = growth inhibition” value is -8.27%.

`FC(F)(F)c1ccc(-c2cccc3c2C2CC3CCN2Cc2ccccc2)cc1` (centres undefined): the Potency is 13 µM (active).

Take `CCCc1cc(=O)[nH]c(SCC(=O)Nc2sc3c(c2C#N)CCCC3)n1`: the “activity change, negative = growth inhibition” value was 12.1%.

Regarding `Cc1noc(COc2ccccc2OCC(O)CNC(C)(C)C)n1` (centres undefined), the “activity change, negative = growth inhibition” value is -16.8%.

Regarding `Cc1[nH]n(-c2ccccc2)c(=O)c1N=Nc1ccccc1C(=O)N1CCCCC1`, the “activity change, negative = growth inhibition” value was 5.87%.

The record behind these values is PubChem BioAssay AID686978 (National Center for Advancing Translational Sciences (NCATS), 2013).
